The whole screen tested about 310,000 compounds, of which about 14,000 (4.5%) showed an effect of 50% or more. Effects have a minus sign here. For the sample, strong results were picked, then their nearest neighbours and some compounds at random.
Target: human ether-à-go-go-related gene (hERG) potassium channel (human, UniProt Q12809)
Experiment: primary screen, population patch clamp on CHO cells stably expressing hERG; higher = less effect of the substance
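Also: peak tail current of the secondary pulse compared with the same well before compound.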

Chain of human ether-à-go-go-related gene (hERG) potassium channel (Q12809 whole entry, looked up): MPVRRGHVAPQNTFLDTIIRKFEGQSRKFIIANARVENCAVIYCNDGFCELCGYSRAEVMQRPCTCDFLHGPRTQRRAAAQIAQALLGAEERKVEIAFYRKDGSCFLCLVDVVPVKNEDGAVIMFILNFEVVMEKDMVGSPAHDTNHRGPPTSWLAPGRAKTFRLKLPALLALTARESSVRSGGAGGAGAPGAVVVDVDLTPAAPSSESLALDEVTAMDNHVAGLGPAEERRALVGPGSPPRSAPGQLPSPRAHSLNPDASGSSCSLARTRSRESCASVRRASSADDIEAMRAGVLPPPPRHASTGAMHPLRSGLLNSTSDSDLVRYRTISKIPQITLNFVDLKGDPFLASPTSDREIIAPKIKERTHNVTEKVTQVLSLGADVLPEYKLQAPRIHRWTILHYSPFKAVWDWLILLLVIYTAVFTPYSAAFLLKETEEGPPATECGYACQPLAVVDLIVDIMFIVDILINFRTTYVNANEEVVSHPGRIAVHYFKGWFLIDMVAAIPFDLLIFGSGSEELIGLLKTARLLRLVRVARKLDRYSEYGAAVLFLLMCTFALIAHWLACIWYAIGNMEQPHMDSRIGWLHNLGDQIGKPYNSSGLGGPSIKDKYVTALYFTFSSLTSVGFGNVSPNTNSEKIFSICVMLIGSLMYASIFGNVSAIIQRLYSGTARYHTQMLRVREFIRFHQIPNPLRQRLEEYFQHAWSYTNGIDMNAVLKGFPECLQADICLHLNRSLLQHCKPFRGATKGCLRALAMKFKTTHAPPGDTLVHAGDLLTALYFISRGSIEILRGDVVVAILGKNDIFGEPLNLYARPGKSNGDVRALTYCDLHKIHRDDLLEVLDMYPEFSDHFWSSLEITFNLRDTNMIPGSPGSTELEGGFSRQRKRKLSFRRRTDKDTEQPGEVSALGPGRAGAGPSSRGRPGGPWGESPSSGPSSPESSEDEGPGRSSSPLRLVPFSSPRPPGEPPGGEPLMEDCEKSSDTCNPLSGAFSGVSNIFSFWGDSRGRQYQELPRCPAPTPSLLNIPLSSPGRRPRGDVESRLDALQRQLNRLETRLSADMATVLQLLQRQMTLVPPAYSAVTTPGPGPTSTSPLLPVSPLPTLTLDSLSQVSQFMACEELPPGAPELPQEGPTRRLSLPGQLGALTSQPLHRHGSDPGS

Row | Structure (SMILES) | hERG current change (%, negative = inhibition) at 10uM [%]
1 | Cl.c1ccc(CNc2nc3ccccc3n2CCN2CCOCC2)nc1 | -15.5
2 | CCOCCCNC(=S)N(CCN(CC)CC)Cc1cc2cc3c(cc2[nH]c1=O)OCCO3 | 7.75
3 | COc1cccc(CN2CCC(C(=O)N3CCN(Cc4ccc5c(c4)OCO5)CC3)CC2)c1OC | -39.5
4 | CSc1nc(N2CCN(C)CC2)c2ccccc2n1 | -49.1
5 | COC(=O)C1C2c3ccccc3OC1(C)N=c1s/c(=C/c3cn(C)nc3C)c(=O)n12 (stereo not shown) | 11.2
6 | O=S(=O)(NCC(c1cccnc1)N1CCOCC1)c1ccc(Cl)cc1 (stereo not shown) | 4.89
7 | Cc1cc(C(=O)N2CCCC(N3CCN(c4cccc(C(F)(F)F)c4)CC3)C2)no1 (stereo not shown) | -2.14
8 | CC(C)(C)OC(=O)COc1cc(F)ccc1[N+](=O)[O-] | -3.54
9 | Cn1nnnc1SCc1cc(=O)[nH]c2ccccc12 | 2.31
10 | COc1cc(C2=NOC(C(=O)Nc3ccc(C)cc3)C2)cc(OC)c1OC (stereo not shown) | -4.96
11 | Cc1ccc(CN2CCN(Cc3cc(=O)c4ccccc4[nH]3)CC2CCO)o1 (stereo not shown) | -30.8
12 | Clc1cccc(CN2CCc3c([nH]c4ccccc34)C2)c1 | -31.9
13 | CC(=O)c1c(O)cc(C)n(Nc2nc(C)cc(C)n2)c1=O | 1.83
14 | Cc1ccccc1Cn1c(C(C)O)nc2ccccc21 (stereo not shown) | 4.7
15 | CCN1CCCC1CNc1ncnc2c1[nH]c1ccc(F)cc12 (stereo not shown) | -76.6
16 | Cn1c(SCc2cccc([N+](=O)[O-])c2)nc2c(c1=O)SCC2 | -36.6
17 | COc1cc(NC(=O)c2ccc(-c3ccc(Br)cc3)o2)ccc1NC(=O)C(C)C | -26.1
18 | CNc1cnn(-c2ccc(C)cc2)c(=O)c1Sc1ccc(C)cc1 | -8.7
19 | CCOC(=O)c1c(CN(CC)CC)n(C)c2cc(Br)c(O)cc12.Cl | -73.6
20 | CCN(CC(=O)Nc1c(F)cccc1F)C(=O)Cc1csc(-c2ccc(OC)c(OC)c2)n1 | -2.82
21 | COc1cccc(NC(=O)Cn2c(=O)n(C)c(=O)c3sc4c(c32)COC(C)(C)C4)c1 | 6.82
22 | Cc1ccc(S(=O)(=O)Nc2cccc(-n3cnnn3)c2)cc1C(=O)O | 3.97

Row | Structure (SMILES) | hERG current change (%, negative = inhibition) at 10uM [%]
23 | COc1ccc(CNC(=O)CN2CCN(S(=O)(=O)c3cccs3)CC2)cc1OC | 1.64
24 | CC(CCc1ccc(O)cc1)NCCC(c1ccccc1)c1ccccc1 (stereo not shown) | -76.1
25 | Cc1cccc(CN2CCc3c([nH]c4ccccc34)C2)c1 | -33.4
26 | Cc1cccc(C)c1NC(=O)CNC(=O)C1CCCC1 | 2.19
27 | Fc1ccccc1-c1nc(N2CCCCC2)c2ccccc2n1 | -1.61
28 | Cn1cc(/C=C(\C#N)C(=O)Nc2cccc([N+](=O)[O-])c2)c2ccccc21 | 28.4
29 | Cc1cccc(NC(=O)C2CCCN(c3ncnc4c3nc3n4CCCCC3)C2)n1 (stereo not shown) | -54.2
30 | CC1CCN(C(=O)c2ccc(CSc3nc4ccncc4n3Cc3ccc(F)cc3)cc2)CC1 | -46
31 | CCOc1ccc(CN2CCCC(CNC(=O)c3ccc(F)cc3)C2)cc1CO (stereo not shown) | -68.1
32 | O=c1[nH]c(=S)n(CCC2=CCCCC2)c(O)c1C=NC1CCN(Cc2ccccc2)CC1 | -55
33 | Cc1cccc(NS(=O)(=O)c2cc3c4c(c2)CCC(=O)N4CCC3)c1 | -21.6
34 | O=C(Nc1cccc(O)c1)c1cc(-c2ccc3c(c2)OCO3)on1 | 11.3
35 | NC(=O)N/N=C/c1cn(-c2ccccc2)nc1-c1cccs1 | -38.8
36 | Cc1oc2c(c(=O)c1C)C(=O)CC(c1ccccc1)C2 (stereo not shown) | -23.7
37 | COCCNC(=O)CSCc1c(F)cccc1Cl | 3.73
38 | COc1ccc(-n2c(C)cc(C)c(C(C)=O)c2=S)cc1 | -2.39
39 | C=C(c1ccccc1)P(=O)(O)O | 17.8
40 | O=C(/C=C/c1ccccc1)NC1CC2CCC1C2 (stereo not shown) | 5.72
41 | COc1ccccc1-c1c(C)nn2c(N3CCOCC3)cc(C)nc12 | 2.71
42 | CCOC(=O)C1=C(C)NC(=O)/C1=C\N(C)C | 19
43 | Cn1c(N2CCN(C(=O)NCc3ccccc3)CC2)nc2ccccc21 | -60
44 | COc1ccc(N2CCN(C(=O)C3CCCN(S(=O)(=O)c4ccc(C)cc4)C3)CC2)cc1 (stereo not shown) | -53.4

Row | Structure (SMILES) | hERG current change (%, negative = inhibition) at 10uM [%]
45 | COc1ccc(C(CNC(=O)c2cccc(N(C)C)c2)N2CCCC2)cc1 (stereo not shown) | -28.3
46 | Cc1cc(C)nc(-n2nc(C)cc2NC(=O)CN2CCC(C)CC2)n1 | -65.6
47 | CCN(Cc1ccccc1)C(=O)c1oc2ccc(S(=O)(=O)N3CCOCC3)cc2c1C | -6.06
48 | COc1cccc2c3c(c(C)nc12)CCN3c1ccccc1 | -54.6
49 | Cc1ccc(SCCN2CCC(NC(=O)OCc3ccccc3)CCC2=O)cc1 (stereo not shown) | -50.1
50 | CC1=C(C(=O)OCCBr)C(c2cccc3ccccc23)NC(=O)N1 (stereo not shown) | 17.5
51 | CCCN1CCC(Oc2cccc(C(=O)NCCc3ccccc3)c2)CC1 | -66
52 | CCOC(=O)N1CCN(C(=O)C(CC(C)C)NS(=O)(=O)c2ccc(C)cc2)CC1 (stereo not shown) | -4.14
53 | COC(=O)c1sc2ncn(-n3c(C)ccc3C)c(=O)c2c1C | 19.7
54 | COc1ccc(-c2nn(-c3ccccc3)cc2CNCc2cccnc2)c(F)c1 | -28.1
55 | O=C(Nc1ccccc1[N+](=O)[O-])c1ccc(S(=O)(=O)N2CCCC2)cc1 | 1.84
56 | S=C(Nc1ccc(Cl)cc1)NC1CCN(Cc2ccccc2)CC1 | -39.9
57 | CCn1c(SCC(=O)N2CCc3ccccc32)nnc1-c1c[nH]c2ccccc12 | 11.8
58 | CCn1c(SCC(=O)Nc2cccc(C)n2)nnc1-c1ccco1 | -50.9
59 | COc1ccc(N2CCN(S(=O)(=O)c3c(C)noc3/C=C/N(C)C)CC2)cc1 | -0.914
60 | CCOc1ccc(Nc2oc(-c3ccc(Cl)cc3)nc2C#N)cc1 | 9.08
61 | CCCn1c(CNC(=O)Cc2ccccc2)nc2ccccc21 | -21.3
62 | Cc1cccc(C(=O)NCC(c2ccc(F)cc2)N2CCOCC2)c1 (stereo not shown) | -2.49
63 | CCC(C)(C)NC(=O)CN(C(=O)CNS(=O)(=O)c1ccccc1)c1ccc2c(c1)OCCO2 | 6.92
64 | COc1ccccc1/C=C/CN1CCC(Oc2ccc(C(=O)N3CCCCC3)cc2)CC1 | -44.6
65 | COc1ccc(Cl)cc1NC(=O)NCC1CCN(Cc2cc(C)ccc2C)CC1 | -67.7
66 | Cn1cnc(S(=O)(=O)NCc2ccccc2)c1 | 2.77

Row | Structure (SMILES) | hERG current change (%, negative = inhibition) at 10uM [%]
67 | CCCCCC(=O)Nc1cccc2ccccc12 | -2.38
68 | COc1ccccc1NC(=O)CCCCC(=O)Nc1ccccc1OC | 7.88
69 | CCOC(=O)c1cc(CC)sc1/N=C/C1C(=O)CCCC1=O | 10.9
70 | C=C(C)COc1ccc(-c2nc(N)ncc2-c2ccccc2OC)c(O)c1 | -31.6
71 | O=C(COc1ccc(Nc2ccccc2)cc1)Nc1ccncc1 | -30.1
72 | CCCCNC(=O)CCSc1ccc(C)cc1 | -2.9
73 | c1ccc(CN2CCN(c3nc4ccccc4s3)CC2)cc1 | 11.8
74 | COc1ccc(OCC(O)CN2CCN(CC(O)COc3ccc(OC)cc3)CC2)cc1 (stereo not shown) | -47.5
75 | Cn1ccnc1SCC(=O)N(C1CCCCC1)C1CCCCC1 | 3.29
76 | CC1CCCCN1Cc1c(O)ccc2c(=O)c(-c3ccc(Cl)cc3)coc12 (stereo not shown) | -69.1
77 | O=C1C2CCCN2C(=O)N1CCN1CCN(CCO)CC1 (stereo not shown) | -5.52
78 | CC(C)(C)c1ccc(S(=O)(=O)N2CCC(c3nc4ccc(Cl)cc4[nH]3)CC2)cc1 | -3.97
79 | CCc1cccc(NC(=O)CN(c2ccc(C)cc2)S(=O)(=O)c2c(C)noc2C)c1 | 8.14
80 | CC1=C(C(=O)OCC2CCCO2)C(c2cccc(C(F)(F)F)c2)C2=C(CC(c3ccco3)CC2=O)N1 (stereo not shown) | 6.09
81 | CC(=O)c1cccc(CN2CCCC(C(=O)c3ccc4c(c3)OCO4)C2)c1 (stereo not shown) | -64.9
82 | Cn1c(=O)c(=O)n(C)c2cc(N3CCCC3)c(NS(=O)(=O)c3ccc(F)cc3)cc21 | -16.2
83 | O=C(c1cc([N+](=O)[O-])ccc1Cl)N1CCN(Cc2ccccc2)CC1 | 4.75
84 | O=c1[nH]c2cccnc2n1Cc1ccccc1 | 7.67
85 | CCN(CC)C1CCN(C(=O)c2cc(COc3ccccc3SC)on2)C1 (stereo not shown) | -68.4
86 | CCOC(=O)CC(=O)CSc1ncnc2c1oc1ccccc12 | 5.2
87 | CC12CN(C(=S)Nc3ccccc3)CC(C)(CN(C(=S)Nc3ccccc3)C1)C2=O | 10.3
88 | O=C(Cn1nc(-c2nn(CC(=O)c3ccccc3)c3[n+]2CCCCC3)[n+]2c1CCCCC2)c1ccccc1.[Br-] | 12.8

— publication PMC4336329 (PLoS ONE, 2015)
